The OligoGym collection
Note: reference of the scale not given here.

These sequences were tested against FAM194A (assay: pooled miR-30 sensor sort-seq; sequence = guide strand). Conditions: shRNA.
Work on TTATTGTCTTCATTATATCTTG yielded a sensor-assay potency score (higher = more potent) of -0.455. Work on TTAAGCGCTTTGAATCATCTTC yielded a sensor-assay potency score (higher = more potent) of -0.166. In the case of TTTATCAGACAAATCTTGGAGC, the sensor-assay potency score (higher = more potent) is reported as -0.442. Work on TTATATCTTGCTTTATACCAGA yielded a sensor-assay potency score (higher = more potent) of -0.69. TTCTCTAAGAGCTCATTCCTGA showed a sensor-assay potency score (higher = more potent) of -0.231. Sequence TAGAATATTTGTGTTGTCCCAT has a sensor-assay potency score (higher = more potent) of 0.0372.

Each sequence was assayed against FAM203A in the same assay as above. Conditions: shRNA.
TGGACCACGCACCTGTCGGGGT gave a sensor-assay potency score (higher = more potent) of -1.1. For TCCAACTGCTCCTGCTCCCTGC, the sensor-assay potency score (higher = more potent) was -0.834. TCTTGCGGATGTCTGCATCAGG showed a sensor-assay potency score (higher = more potent) of -1.13. TGATGTCGGTGCTCGAAGCAGC gave a sensor-assay potency score (higher = more potent) of -0.572. With TGCATCAGGTTCTCGCTGCTTG the sensor-assay potency score (higher = more potent) was -0.383. Work on TTGCAGTGGTTTTCTGTCCAGT yielded a sensor-assay potency score (higher = more potent) of -0.715. With TGCAAGTCGACAGGCAGCCGTT the sensor-assay potency score (higher = more potent) was -1.26. In the case of TAGCCGGGCGTGCACAGCGCGC, the sensor-assay potency score (higher = more potent) is reported as -1.89. For TTCAACAAGCATCTTGCGGATG, the sensor-assay potency score (higher = more potent) was -0.806. AGGTCCAAGCAACCACTCGTGA gave a sensor-assay potency score (higher = more potent) of -1.79. ATGGCTTCAACAAGCATCTTGC was tested, and the sensor-assay potency score (higher = more potent) was -0.247.

These sequences were tested against FAM22D in the same assay as above. Conditions: shRNA.
In the case of TAAGACCCAGAGAGTGACCTGG, the sensor-assay potency score (higher = more potent) is reported as -0.135. For ATGAATGACGGCCTCCACCTTG, the sensor-assay potency score (higher = more potent) was -1.02. Work on TTCCACAATGAGAAAAGCCAAG yielded a sensor-assay potency score (higher = more potent) of -1.63. For TGTTCTGTCACCAGAGGTGTGC, the sensor-assay potency score (higher = more potent) was -0.395. TGGTCTCTGCTGGTCTCTGGGG gave a sensor-assay potency score (higher = more potent) of -1.54. Sequence AATTCTTCCAGGAATTGGGGAT has a sensor-assay potency score (higher = more potent) of -0.511. In the case of TTCGGTGTCAGGACTCTGGGGA, the sensor-assay potency score (higher = more potent) is reported as 0.265. With TAAGACCAAGGTCTGCGCCTGA the sensor-assay potency score (higher = more potent) was -0.117. TTAGACAGCACCAGAGGGCCGC gave a sensor-assay potency score (higher = more potent) of -0.28. Sequence TTGAAAGTAAACAGGTTCCTGG has a sensor-assay potency score (higher = more potent) of -0.42. For TACTCCTGCACCACTTCTGGGG, the sensor-assay potency score (higher = more potent) was -0.442. TGAGGAAGCACGAAAGCGCTTC showed a sensor-assay potency score (higher = more potent) of -0.41. With TTTGAAAGTAAACAGGTTCCTG the sensor-assay potency score (higher = more potent) was -0.0805. Work on TTCTCATAGACACTCCTGGGGT yielded a sensor-assay potency score (higher = more potent) of -0.655. TTGGTGACGAAGTCTTTCTGGG was tested, and the sensor-assay potency score (higher = more potent) was -0.0512. TCTCATAGACACTCCTGGGGTT was tested, and the sensor-assay potency score (higher = more potent) was 0.0703. AAGTTAGACAGCACCAGAGGGC was tested, and the sensor-assay potency score (higher = more potent) was -0.454. TTGGTCTCTGCTCGCCGGTGGG showed a sensor-assay potency score (higher = more potent) of -1.33.

Each sequence was assayed against FAM22F in the same assay as above. Conditions: shRNA.
TCTCTCGCTGCTTCTTGGCCAG showed a sensor-assay potency score (higher = more potent) of -0.748. Work on TTGACAGGAGACTCTCCAGGGA yielded a sensor-assay potency score (higher = more potent) of -0.14. TTCTTGGACTTGCTGGCAGGAG gave a sensor-assay potency score (higher = more potent) of -0.948. AAGCACAGCAGGGTCTTCGGAC was tested, and the sensor-assay potency score (higher = more potent) was -0.95. TGACAGGAGACTCTCCAGGGAG gave a sensor-assay potency score (higher = more potent) of -0.895.
